For 39 compounds, Potency results are on record in PubChem BioAssay (NCATS).

Assay [1] concerns the target Aldehyde dehydrogenase, mitochondrial (Homo sapiens) (UniProt P05091). The assay can be described thus: qHTS for Inhibitors of the Aldehyde Dehydrogenase Family (ALDH2) Primary screen (AID 2061308). Further: nearly all actives have a fitted effect of over 55% in size. Particulars: ALDH2 enzyme inhibition qHTS, 1536-well; series mostly up to 56 µM.
Assay [2] has as its target Retinaldehyde dehydrogenase 3 (Homo sapiens) (UniProt P47895). The experiment in a line: qHTS for Inhibitors of the Aldehyde Dehydrogenase Family (ALDH1A3) Primary screen (AID 2061315). Particulars: ALDH inhibition qHTS; series mostly up to 56 µM. For orientation: In qHTS, concentration-response curves come from the screen itself.

Inconclusive results are not listed. A call without a number means that no potency is given here. Calls of active or inactive are those of the source. The call rests on the fitted dose curve; in most records, active means well fitted curve in the direction sought with a large enough effect; inconclusive means small, poorly fitted or top-dose-only effect, or another doubt; inactive means no such curve, though single readings can be large; an effect the other way counts as inactive or inconclusive.

On to `Cc1ccc(NC(=O)CN2C(=O)N/C(=C\c3cccn3-c3cccc(C(=O)O)c3)C2=O)cc1`, for which the Potency result in assay [1] and in assay [2] was “inactive” throughout.
Turning to `Cc1cc(NS(=O)(=O)c2ccc(C(=O)NCc3ccc(Cl)c(Cl)c3)cc2)no1`, the Potency result in assay [1] and in assay [2] was “inactive” throughout.
For the compound `Cc1ccc(S(=O)(=O)Nc2cc(C(=O)Nc3nc(-c4ccccc4)cs3)ccc2Cl)cc1`, the Potency entry in assay [1] and in assay [2] was “inactive” each time.
For the compound `Cc1cccc(-c2ccc3ncnc(NCc4cccs4)c3c2)c1`, the Potency entry in assay [1] and in assay [2] was “inactive” throughout.
Take `O=C(Nc1ccc(-c2nc3ccccc3[nH]2)cc1)c1ccc(Oc2ccccc2)cc1`: the Potency entry in assay [1] and in assay [2] was “inactive” each time.
With `O=[N+]([O-])c1ccc(-c2nc(Nc3ccc(F)c(F)c3)c3ccccc3n2)cc1`, the Potency entry in assay [1] and in assay [2] was “inactive” each time.
With `O=c1ccc2ccc(OCCCCN3CCN(c4cccc5sccc45)CC3)cc2[nH]1`, the Potency entry in assay [1] and in assay [2] was “inactive” each time.
In the case of `O=C(Nc1nc(-c2ccccc2)cs1)c1ccncc1NS(=O)(=O)c1ccccc1`, the Potency result in assay [1] and in assay [2] was “inactive” throughout.
As for `C(=Nc1cccnc1)c1cccs1`, the Potency result in assay [1] and in assay [2] was “inactive” each time.
Consider `Cc1onc(-c2ccccc2Cl)c1C(=O)N[C@@H]1C(=O)N2[C@@H]1SC(C)(C)[C@@H]2C(=O)O`, for which the Potency entry in assay [1] and in assay [2] was “inactive” throughout.
As for `O=[S+]([O-])(Nc1ccc(C2CCNCC2)cc1)c1ccc(NCc2ccc(Br)cc2O)cc1`, the Potency entry in assay [1] and in assay [2] was “inactive” in each case.
With `CCOC(=O)c1ccc(-c2ccc3ncnc(NCCc4cnc[nH]4)c3c2)o1`, the Potency result in assay [1] and in assay [2] was “inactive” each time.
Turning to `CC(=O)Nc1sc2c(c1-c1nc3ccccc3s1)CCN(C(=O)OC(C)(C)C)C2`, the Potency result in assay [1] and in assay [2] was “inactive” throughout.
For the compound `Nc1ccc2c(c1)C(=O)NS2(=O)=O`, the Potency result in assay [1] and in assay [2] was “inactive” each time.
With `O=C(CNC(=O)c1ccc2cc[nH]c2c1)OC(C(=O)Nc1cc(C(F)(F)F)ccc1Cl)c1ccccc1` (stereo not drawn), the Potency entry in assay [1] and in assay [2] was “inactive” each time.
Regarding `c1cncc(CNc2ncnc3ccc(-c4cccnc4)cc23)c1`, the Potency entry in assay [1] and in assay [2] was “inactive” throughout.
Turning to `Cc1cc(NC(=S)N2CCN(c3cccc(C(F)(F)F)c3)CC2)nc2ccccc12`, the Potency entry in assay [1] and in assay [2] was “inactive” each time.
In the case of `Cc1cc(C)nc(NC(=S)N2CCN(c3ccc4occc4c3)CC2)c1`, the Potency entry in assay [1] and in assay [2] was “inactive” throughout.
In the case of `O=C(CSc1nnc(-c2cccc(S(=O)(=O)N3CCCC3)c2)n1-c1ccccc1)Nc1ccc(C(=O)O)cc1`, the Potency entry in assay [1] and in assay [2] was “inactive” in each case.
As for `CC(Nc1nc(-c2ccccc2C(F)(F)F)nc2ccccc12)c1ccc(-c2ccncc2)cc1` (stereo not drawn), the Potency entry in assay [1] and in assay [2] was “inactive” each time.
For the compound `COc1cccc(CNc2ccc(S(=O)(=O)Nc3cnc4ccccc4c3)cc2)c1O`, the Potency entry in assay [1] and in assay [2] was “inactive” throughout.
Regarding `O=C(/C=C/n1cnc(-c2cc(C(F)(F)F)cc(C(F)(F)F)c2)n1)NNc1cnccn1`, the Potency result in assay [1] and in assay [2] was “inactive” each time.
On to `CCOc1ccccc1-c1nnc2n1N=C(c1cc(OC)cc(OC)c1)CS2`, for which the Potency entry in assay [1] and in assay [2] was “inactive” in each case.
Regarding `COc1ccc(-c2csc(NC(=O)c3ccccc3NS(=O)(=O)c3ccc(C)cc3)n2)cc1`, the Potency entry in assay [1] and in assay [2] was “inactive” each time.
Consider `COc1cc2ncnc(N(C)Cc3cccs3)c2cc1-c1ccc2c(c1)OCO2`, for which the Potency entry in assay [1] and in assay [2] was “inactive” throughout.
For `O=C(Nc1ccccc1)Nc1ccccc1`, the Potency result in assay [1] and in assay [2] was “inactive” each time.
For `CC(C)(C)OC(=O)NCc1nnc(-c2cc3ccccc3[nH]2)o1`, the Potency entry in assay [1] and in assay [2] was “inactive” in each case.
Take `COc1cc(O)c(C(CC(=O)N2CC(C)CC(C)C2)c2ccc3c(c2)OCCO3)c(OC)c1` (stereo not drawn): the Potency entry in assay [1] and in assay [2] was “inactive” in each case.
Turning to `O=C(Nc1ccc(Cl)c(Cl)c1)Nc1nnc(C2CCCCC2)s1`, the Potency result in assay [1] and in assay [2] was “inactive” throughout.
Turning to `O=C(N[C@H]1CCCc2c1cnn2-c1ccc(F)cc1F)c1ccccn1`, the Potency entry in assay [1] and in assay [2] was “inactive” in each case.
Regarding `Cc1ccc(OCCn2c(CCNC(=O)c3ccccc3Br)nc3ccccc32)cc1`, the Potency entry in assay [1] and in assay [2] was “inactive” in each case.
With `O=C1CCCC2=C1C(c1cccc(Oc3ccccc3)c1)N=C(Nc1nc3ccccc3o1)N2` (stereo not drawn), the Potency result in assay [1] and in assay [2] was “inactive” throughout.
For `N#CN1CCC(NS(=O)(=O)c2ccc(F)cc2)C1` (stereo not drawn), the Potency entry in assay [1] and in assay [2] was “inactive” in each case.
`c1cncc(-c2ccc(CNc3nc(N4CCCC4)nc4ccccc34)cc2)c1`: the Potency entry in assay [1] and in assay [2] was “inactive” each time.
Regarding `CCOc1ccc(NC(=O)c2ccc(-c3nc4ccccc4[nH]3)cc2)cc1Cl`, the Potency result in assay [1] and in assay [2] was “inactive” in each case.
In the case of `CC(C)(C)c1cccc(NC(=O)Nc2nnc(-c3ccncc3)s2)c1`, the Potency result in assay [1] and in assay [2] was “inactive” throughout.
For the compound `C/C=C/c1ccc2c(c1)[C@@H](C)[C@H](c1ccc(O)cc1)O2`, the Potency result in assay [1] and in assay [2] was “inactive” each time.
As to `O=C(Cc1ccccc1)Nc1ncnc2c1C(c1ccccc1)c1c(ccc3ccccc13)O2` (stereo not drawn), the Potency entry in assay [1] and in assay [2] was “inactive” in each case.
Turning to `Cc1ccc(S(=O)(=O)Nc2cnccc2C(=O)Nc2nc(-c3ccc(-c4ccccc4)cc3)cs2)cc1`, the Potency result in assay [1] and in assay [2] was “inactive” each time.
